Compound activity deposited in PubChem BioAssay by several laboratories.
CRFBP-R2 agonist: agonists of human CRF-binding protein/CRF-R2 receptor complex; activation, % at 13.2 µM; AID 588473; hit rate 0.46% among 350,000; HEK293 CRF-R2/CRF-BP, calcium dye fluorescence (FLIPR); percent of saturating CRF peptide response;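 active = activation of at least 50%, plus an integration ratio under a set limit after plate pattern correction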;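 also: plate controls were neutral control wells without compound for no effect and CRF at EC100 for full effect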
C-LANA FP: blocks KSHV LANA C-terminal domain binding to DNA. MBP-C-LANA/FAM-LBS DNA binding, fluorescence polarization. inhibition, % at 9 µM. hit rate 0.078% among 340,000;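 active = highest replicate inhibition at or above 60% at 9 µM, even if other replicates fall short; inactive = all replicates below 60% inhibition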;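 also: 0% = neutral control wells and 100% = 4 µM acridine orange control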
CRFBP-R2 block: blocks CRF-induced signaling of the CRF-BP/CRF-R2 complex | HEK293 CRF-R2/CRF-BP, CRF-induced calcium fluorescence | hit rate 0.59% among 350,000 | inhibition, % at 11.8 µM;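 active = inhibition of the ligand-induced calcium signal above about 50% at the single tested concentration, limit read from the data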
Keap1-Nrf2 PPI: inhibitors of human Keap1-Nrf2 protein-protein interaction. Keap1 Kelch-Nrf2 peptide fluorescence polarization, 1536-well. inhibition, % at 9.4 µM. hit rate 0.15% among 340,000; in the data active = inhibition above about 12%;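 also: human Keap1 Kelch domain with fluorescein labeled Nrf2 9mer peptide probe; 0% = neutral control wells and 100% = peptide positive control; higher means more block of Keap1 binding to Nrf2 peptide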
Target sequence (Q14145 whole entry, looked up, the tested form may be a part): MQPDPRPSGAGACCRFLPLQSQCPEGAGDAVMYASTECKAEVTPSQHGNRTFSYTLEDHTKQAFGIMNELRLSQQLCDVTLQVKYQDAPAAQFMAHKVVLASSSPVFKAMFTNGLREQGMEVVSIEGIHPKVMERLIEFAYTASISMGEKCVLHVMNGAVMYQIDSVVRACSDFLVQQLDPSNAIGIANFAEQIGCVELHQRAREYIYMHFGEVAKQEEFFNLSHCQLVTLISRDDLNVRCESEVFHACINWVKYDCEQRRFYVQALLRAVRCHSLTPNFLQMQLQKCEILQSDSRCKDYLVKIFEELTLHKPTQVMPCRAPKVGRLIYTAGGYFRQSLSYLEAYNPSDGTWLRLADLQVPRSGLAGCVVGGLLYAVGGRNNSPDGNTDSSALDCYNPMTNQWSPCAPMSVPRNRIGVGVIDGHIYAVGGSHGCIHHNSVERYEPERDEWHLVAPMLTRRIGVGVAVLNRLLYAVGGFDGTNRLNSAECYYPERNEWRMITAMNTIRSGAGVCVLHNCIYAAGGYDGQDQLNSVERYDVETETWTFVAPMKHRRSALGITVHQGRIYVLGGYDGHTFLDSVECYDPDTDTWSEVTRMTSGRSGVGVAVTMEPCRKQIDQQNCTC
RTF Ca sens act: increases calcium sensitivity of human cardiac regulated thin filaments | P19429+P45379 | IANBD-labeled TnC RTF fluorescence at EC20 calcium; 0% EC20 calcium, 100% full calcium | hit rate 0.24% among 340,000 | activation, % at 7.2 µM;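 active = activation above the mean over all tested compounds plus 3 SD, cut at about 30% in these data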;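 also: rise in fluorescence read as greater calcium sensitivity of cardiac thin filaments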
RTF Ca sens inh: cardiac RTF calcium desensitization; P19429+P45379; IANBD-labeled cardiac RTF, Ca2+ fluorescence; inhibition, % at 7.15 µM; hit rate 0.12% among 340,000; AID 493244;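 active = inhibition above the mean inhibition of all tested compounds plus 3 SD, cut at about 17% in these data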;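 also: assay run at fixed EC70 calcium of 1.6 mM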
* = called active by the depositor; i = inactive; · = not tested or not shown. Only some compounds are listed: those with a hit (about 1.3% of all), similar ones and a draw of the others.

SMILES | CRFBP-R2 agonist | C-LANA FP | CRFBP-R2 block | Keap1-Nrf2 PPI | RTF Ca sens act | RTF Ca sens inh
COC1(OC)C=CC(=O)C=C1NC(=O)c1ccccc1OC(C)=O | 0 | 3 | 104* | -4 | 8 | -2
CC(OC(=O)CCNS(=O)(=O)c1cccs1)C(=O)Nc1ccc(S(N)(=O)=O)cc1 (centres undefined) | -1 | 0 | -5 | -3 | 1 | 6
O=C(CSc1nc2[nH]ncc2c(=O)n1-c1ccccc1)c1ccc2c(c1)OCCO2 | 1 | 0 | -30 | -2 | 0 | -14
Cc1nnc(SCC(=O)c2cc(C)n(-c3ccc4c(c3)OCO4)c2C)s1 | 63* | 1 | -39 | 0 | -8 | -2
COc1ccccc1CNC1CCCc2ccccc21 (centres undefined) | 2 | 0 | 0 | 0 | 3 | 0
CNC(=S)N/N=C/C1=CCC2CC1C2(C)C (centres undefined) | -3 | 0 | -9 | 3 | 1 | 4
COc1ccccc1C1SCCN1S(=O)(=O)c1ccccc1 (centres undefined) | -1 | · | 108* | · | · | ·
CCC(=O)n1nc(-c2cccnc2)nc1NCc1cccs1 | -1 | 0 | -2 | 1 | 1 | 12
Cc1ccc(-c2nc(C(F)(F)F)cc(=O)[nH]2)cc1 | -4 | 1 | 11 | -4 | 10 | -9
O=C(COc1ccc2ccccc2c1)N1CCN(C(=O)c2ccc([N+](=O)[O-])cc2)CC1 | -5 | 1 | 72* | -3 | 5 | -8
Cc1noc(C)c1S(=O)(=O)N1CCC(C(=O)N2CCN(c3ccc(Cl)cc3)CC2)CC1 | 0 | -1 | 58* | -6 | 7 | 0
COC(=O)c1cccnc1SCc1ccccc1 | -3 | 0 | 15 | -4 | 0 | 4
COc1ccccc1N=Cc1c(C)c(C#N)c2[nH]c3ccccc3n2c1=O | 27 | 0 | -30 | 0 | 62* | -13
COCCN1C(=O)/C(=C/c2ccc(N3CCCC3)cc2C)SC1=S | 182* | 0 | -263 | -4 | 69* | -76
CC(=O)Nc1ccc(/C=N/N2C(=O)NC(C)(c3ccc(OC(F)F)cc3)C2=O)cc1 (centres undefined) | 130* | -1 | -91 | 2 | 0 | 1
Nc1nn(S(=O)(=O)c2ccccc2)cc1-c1ccc([N+](=O)[O-])cc1 | -1 | 0 | 50* | -1 | -10 | 2
CCC(=O)Nc1ccc2oc(-c3cccnc3)nc2c1 | -1 | 1 | -6 | -5 | 17 | -9
O=C(N/N=C/c1ccccc1O)NC12CC3CC(CC(C3)C1)C2 | 0 | 0 | -4 | 1 | -4 | -1
CCCCCCN1C=CC(=C/C=C(\C#N)C(=O)OCC)C=C1 | 247* | -24 | -261 | -93 | 141* | -262
CC1=NNC(=O)/C1=C\c1cn(-c2ccccc2)nc1-c1cccs1 | 80* | -1 | -57 | -5 | 3 | -4
CCCn1c(SCC(=O)N2CC(=O)Nc3ccccc32)nc2ccccc21 | 56* | 0 | -92 | -12 | -5 | -14
O=C(CSc1n[nH]c(=O)[nH]c1=O)Nc1ccc2c(c1)C(=O)c1ccccc1C2=O | -3 | 1 | 22 | 0 | 1 | 8
CCC/C(C#Cc1ccc(N(C)C)cc1)=C1/c2ccccc2C(=O)N1c1ccccc1 | 79* | 5 | -36 | -5 | 114* | -60
CCCCCCc1cc2cc(S(=O)(=O)c3ccc(F)cc3)c(=O)oc2cc1O | 54* | 1 | 11 | -3 | -19 | -6
CCC(CC)NC(=O)CC(c1ccccc1)c1ccccc1 | -11 | 0 | 71* | 3 | 5 | -4
SMILES | CRFBP-R2 agonist | C-LANA FP | CRFBP-R2 block | Keap1-Nrf2 PPI | RTF Ca sens act | RTF Ca sens inh
Cc1ccc(S(=O)(=O)Nc2cc(=O)[nH]c(SCC(=O)Nc3cccc(C(F)(F)F)c3)n2)cc1 | -1 | -1 | 110* | 1 | -6 | 1
CC(CCc1ccco1)NC(=O)CCc1nnc2ccc(NCc3ccccc3)nn12 (centres undefined) | 1 | 1 | 53* | 2 | -1 | -7
Cc1cc(C)n(-c2ccc(C(=O)Oc3ccc4c(c3)OCO4)cc2)n1 | -1 | 0 | 73* | -7 | 2 | -15
O=C(NCCCO)C(=O)c1c(-c2ccccc2)cc2ccccn12 | -1 | -1 | 1 | 1 | 5 | 3
Cc1cccc(NC(=O)Cc2ccc(NC3=NC4CS(=O)(=O)CC4S3)cc2)c1 (centres undefined) | -2 | 0 | 60* | -1 | 4 | -5
Cc1ccc(CNC(=O)CCC(=O)Nc2nnc(C3CCCCC3)s2)cc1 | -1 | 0 | 4 | 0 | -4 | -2
Cc1ccc(N(C(=O)Cn2nnc(-c3ccccc3F)n2)C(C(=O)NC2CCCC2)c2ccncc2)cc1 (centres undefined) | 0 | -1 | 51* | 1 | 1 | -9
Cc1ccc(N2C(=O)c3cccc4c(N)ccc(c34)C2=O)c2cccnc12 | 201* | 3 | -176 | -7 | 754* | i
COc1ccc(CNC(=O)Nc2cccs2)cc1OC | 0 | -1 | 62* | 1 | -3 | -13
O=C(c1ccccc1F)N1CCN(Cc2ccc3c(c2)OCO3)CC1 | 0 | -1 | 16 | 1 | 0 | -5
O=C(c1ccco1)N1CCN(c2ncnc3c2nnn3Cc2ccccc2Cl)CC1 | 3 | -2 | 15 | -3 | 7 | 2
CS(=O)(=O)c1ccc2nc(NC(NC(=O)c3ccco3)(C(F)(F)F)C(F)(F)F)sc2c1 | -2 | 0 | -1 | 4 | -10 | -3
Cc1ccc(S(=O)(=O)Nc2ccccc2C(=O)Nc2nc(-c3ccc(F)cc3)cs2)cc1 | 22 | 1 | 77* | -3 | -11 | -4
O=C(NCCCO)C(=O)NCC(c1ccc2c(c1)OCO2)N1CCN(c2ccc(F)cc2)CC1 (centres undefined) | 0 | 0 | -1 | 0 | -2 | 7
O=C(O)c1ccc(N/N=C/C=C/c2ccc([N+](=O)[O-])o2)cc1 | 38 | 7 | -49 | -17 | -2 | -14
COc1ccc(CCNC(N)=S)cc1OC | -2 | 0 | 63* | -2 | -1 | -6
Cc1cc2oc(=O)cc(-c3ccccc3)c2c(C)c1-c1ccc(O)cc1 | 0 | 8 | 50* | 5 | -3 | 1
O=[N+]([O-])c1ccc(/C=C/C2=NN(c3ccccc3)C(c3ccco3)C2)o1 (centres undefined) | 66* | -2 | -95 | 0 | 9 | -4
O=C(Nc1ccc(OCC(F)(F)C(F)F)c(C(F)(F)F)c1)c1ccccc1O | 60* | 1 | 10 | 1 | -2 | -7
CC1(c2ccc(OC(F)F)cc2)NC(=O)N(CC(=O)Nc2ccc3[nH]c(=O)[nH]c3c2)C1=O (centres undefined) | 2 | 0 | -11 | 4 | -4 | -25
COc1cccc(CN2CC(C(=O)NCc3cnn(C)c3)CCC2=O)c1 (centres undefined) | 0 | -2 | 7 | -5 | 4 | -3
